This is an account of results in PubChem BioAssay AID570 (The Scripps Research Institute Molecular Screening Center, 2006).

The campaign covered roughly 65,000 compounds. About 45 (0.07%) were called active. Only a selection was taken, and actives are over-represented in it overall. Unmarked numbers belong to inactive results.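 Rule for the calls: active = inhibition above the mean of compound-free control plate wells plus 3 SD (cut at about 14% in these data); inactive = the rest.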

This test deals with Collagenase 3 (Homo sapiens) (UniProt P45452). The test is described as follows: human MMP13 inhibitors, primary screen, biochemical, FRET peptide cleavage (AID 570).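 Note: 0% = DMSO wells and 100% = wells with reference MMP-13 inhibitor after basal subtraction.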 To be noted: MMP-13 fTHP FRET cleavage, Mca fluorescence; at 4 µM; hits give high values.
Consider `CC(C)n1c(NCc2c[nH]c3ccccc23)nc2ccccc21`, for which the inhibition is -5.6%.
Turning to `COc1ccc(C2=NOC(C(=O)NCc3ccco3)C2)cc1OC` (stereo not drawn), the inhibition was 1.2%.
Then `COc1ccc(C2C(C(=O)N3CCN(c4ccc(OC)cc4)CC3)c3ccccc3C(=O)N2C)cc1` (stereo not drawn), with 2.8%.
Then `CCn1c(COc2ccccc2)nnc1SCC(=O)Nc1ccc2c(c1)OCCO2`, with 0.5%; and `Cc1ccccc1CSc1nnc(-c2cccnc2)n1N`, with 4.9%.
The same measure for `COC(=O)c1c(-c2ccc(C)cc2)csc1N`: -8.5%; for `O=C(CC1Oc2ccccc2NC1=O)NCCCN1CCN(Cc2ccccc2)CC1` (stereo not drawn): -2%; for `Nc1nonc1-c1noc(-c2ccc(Br)o2)n1`: -4.4%.
In the case of `O=C(CN(CC1CCCO1)C(=O)CNS(=O)(=O)c1ccccc1)NCc1ccccc1` (stereo not drawn), the inhibition is -0.3%.
Then `CCC(=O)Nc1cccc(NC(=O)c2cccnc2)c1`, with -1.1%; and `CC12CN3CC(C)(CN(C1)C3c1ccc(Cl)cc1Cl)C2=O` (stereo not drawn), with 6.8%.
Then `Cc1nonc1OCCn1nnnc1N`, with -19.6%; and `COCCCNC(=O)C1CC(=O)N(c2ccc(C)cc2)C1` (stereo not drawn), with -1.3%; and `COc1ccc(-c2nnn(Cc3nc(N)nc(N4CCCCC4)n3)n2)cc1`, with 7.6%.
Then `CCCOC(=O)c1[nH]c2c(c1C)C(=O)CC(c1cc(OC)c(OC)c(OC)c1)C2` (stereo not drawn), with 0.2%; and `C=CCn1c(COc2ccccc2C)nnc1SCC(=O)O`, with 5.1%.
`CCOC(=O)CNC(=O)CSc1nnc(-c2cccc(OC)c2)n1CC`: the inhibition is 3.6%.
`Cc1cccc(NC(=O)CN2CCCN(S(=O)(=O)c3ccc(Br)s3)CC2)c1`: the inhibition is -0.8%.
On to `COC(=O)c1ccc(NC(=O)CSc2nnc(Cc3cccn3C)n2-c2ccc(F)cc2)cc1`, for which the inhibition was -0.2%.
The same measure for `COc1ccc(OC)c(NC(=O)CCN2CCC(C)CC2)c1`: 3.7%; for `Cc1cccc(-n2c(Cc3cc(=O)[nH]c(=O)[nH]3)nnc2SC(C)C)c1`: 2.4%; for `Cc1cccc(N2CCN(S(=O)(=O)c3ccc4c(c3)c(=O)n(C)c(=O)n4C)CC2C)c1` (stereo not drawn): 4.1%.
On to `CC1(C)Oc2ccc3ccc(=O)oc3c2/C(=C/NCCO)C1=O`, for which the inhibition was 2.5%.
Then `CC1(C)Cc2ccccc2-c2nnc(-c3cccc(O)c3)n21`, with -1.1%; and `CNC(=O)CSc1nnnn1-c1ccc(C)cc1C`, with 1.5%; and `O=C(CCC(=O)OCC(F)(F)C(F)F)NCc1ccccc1`, with 1.8%.
Then `C=CCn1c2ccccc2c2nnc(SC(CC)C(=O)Nc3nc(C)c(C(=O)OCC)s3)nc21` (stereo not drawn), with 2.6%; and `COC(=O)c1ccc(S(=O)(=O)c2ccc(C(=O)OC)s2)s1`, with -1.3%.
Turning to `CC(C)(C)c1ccc(C(=O)CSc2ncn[nH]2)cc1`, the inhibition was 1.3%.
For the molecule `CC1C=CCC2C(=O)N(c3cccc(C(=O)N4CCCCCC4)c3)C(=O)C12` (stereo not drawn), the inhibition was 4.6%.
Then `CCOC(=O)N1CCN(C(=O)CNC(=O)Cc2ccc(Cl)cc2)CC1`, with -1.6%.
The same measure for `COc1ccc(NC(=O)CN2CCN(S(=O)(=O)c3ccc(F)cc3)CC2)cc1Cl`: -15.6%; for `CC(NC(=O)c1ccco1)C(=O)Nc1nc(-c2ccccn2)cs1` (stereo not drawn): 1.6%.
Then `CCOC(=O)C1(c2ccccc2)NC(c2ccc(N(C)C)cc2)C2C(=O)N(C)C(=O)C21` (stereo not drawn), with -4.8%.
As for `Cc1ccc(S(=O)(=O)c2c(N)n(C)c3nc4ccccc4nc23)cc1`, the inhibition was -244%.
As for `CCC(=O)Nc1ccc2c(c1)nc(CCN1CCN(C)CC1)n2C`, the inhibition was -0.5%.
Consider `COc1ccc(N2CCN(C(=O)CSc3nnc4ncccn34)CC2)cc1`, for which the inhibition is 4.1%.
The same measure for `CCOc1ccc(OCC)c(NC(=O)CN(C)S(=O)(=O)c2cccc3nsnc23)c1`: -2.8%; for `COC(=O)c1ccc(Oc2nc(NC(C)C)nc(SC)n2)cc1`: 0.3%; for `CCC(C)NC(=O)N[C@@H](CCSC)C(=O)O` (stereo partly drawn): 1.5%.
The same measure for `CCC(C)Sc1nnc(-c2c[nH]c3ccccc23)n1CCOC` (stereo not drawn): 6.4%; for `CCOC(=O)n1c(SCC(=O)N(CC)CC)nc2ccccc21`: -1.9%; for `CC(C)N1C(=O)C2C(C(=O)NC3CCCCC3)C3C=CC2(O3)C1C(=O)NC1CCCC1` (stereo not drawn): -2.8%.
The same measure for `Cc1ccccc1NC(=O)NCc1ccco1`: 2.4%; for `O=C(CN1C2CCC1CC(NC(=O)C1CC1)C2)NCc1ccccc1` (stereo not drawn): -1.1%.
For `COc1ccc(CNC2CCCCC2)cc1`, the inhibition was 5.3%.
The same measure for `CN(CCCC(=O)Nc1nccs1)S(=O)(=O)c1ccc(Cl)cc1`: 6%.
Then `CCOC(=O)c1cc2occc2n1CC(=O)NC1CCC(C)CC1` (stereo not drawn), with 4.9%; and `COC(CCN(C)C)(c1ccccc1)c1ccccc1`, with -0.2%.
For `CCOC(=O)CSc1nnc(CNC(=O)c2cccs2)n1-c1cc(OC)ccc1OC`, the inhibition was -0.5%.
As for `CC(C)C[C@H](NC(=O)[C@@H]1O[C@H]1C(=O)O)C(=O)NCCCCN=C(N)N`, the inhibition is 0.7%.
On to `COc1cccc(NC(=O)C(C)Oc2ccccc2)c1` (stereo not drawn), for which the inhibition is 2.2%.
The same measure for `O=C(Cn1cnc2c(cnn2-c2ccccc2)c1=O)NCc1ccccc1`: -2%; for `O=C(C(NS(=O)(=O)c1cccc2nsnc12)c1ccccc1)N1CCN(c2ccccn2)CC1` (stereo not drawn): 7.2%.
Then `O=c1ccn(Cc2ccccc2Cl)cc1`, with 0.5%.
The same measure for `CN(Cc1ccccc1)Cc1ccccc1F`: 0.3%; for `CCN1C(=O)/C(=C\N2CCN(c3ccccc3)CC2)SC1=S`: 3.4%; for `CCc1nnc(NC(=O)c2nc3nccc(C)n3n2)s1`: 1.3%.
Regarding `Cc1ccc(C(=O)CSc2nnc(Cn3nnc4ccccc43)n2C)cc1`, the inhibition was 7.7%.
As to `Cc1ccc(-n2nc3cc(Cl)c(NC(=O)c4ccco4)cc3n2)cc1`, the inhibition was -66.9%.
Then `Cc1noc(COc2ccccc2OCC(O)CNC(C)(C)C)n1` (stereo not drawn), with -0.8%; and `O=C(CCCN1C(=O)CCC1=O)Nc1ccc(Cl)c(C(F)(F)F)c1`, with 1.9%; and `COc1ccc2c(c1)OC(O)(C(F)(F)C(F)F)CC2=O` (stereo not drawn), with 4.3%.
